The source of these data is PubChem BioAssay AID1851 (National Center for Advancing Translational Sciences (NCATS), 2009).

Among all 16,000 compounds or so, about 2,600 (16%) were called active. Inconclusive results (about 20%) are left out. A selection follows. Values without a mark were called inactive. Calls follow the shape of the dose curve; as a rule, active = well fitted curve in the direction sought with a large enough effect; inconclusive = small, poorly fitted or top-dose-only effect, or effect the other way; inactive = no such curve, though single readings can be large or run the other way.
% is scaled to controls: 0 for no effect and ±100 for the full control effect.

Chain of Cytochrome P450 2D6 (Homo sapiens) (P10635 whole entry, looked up): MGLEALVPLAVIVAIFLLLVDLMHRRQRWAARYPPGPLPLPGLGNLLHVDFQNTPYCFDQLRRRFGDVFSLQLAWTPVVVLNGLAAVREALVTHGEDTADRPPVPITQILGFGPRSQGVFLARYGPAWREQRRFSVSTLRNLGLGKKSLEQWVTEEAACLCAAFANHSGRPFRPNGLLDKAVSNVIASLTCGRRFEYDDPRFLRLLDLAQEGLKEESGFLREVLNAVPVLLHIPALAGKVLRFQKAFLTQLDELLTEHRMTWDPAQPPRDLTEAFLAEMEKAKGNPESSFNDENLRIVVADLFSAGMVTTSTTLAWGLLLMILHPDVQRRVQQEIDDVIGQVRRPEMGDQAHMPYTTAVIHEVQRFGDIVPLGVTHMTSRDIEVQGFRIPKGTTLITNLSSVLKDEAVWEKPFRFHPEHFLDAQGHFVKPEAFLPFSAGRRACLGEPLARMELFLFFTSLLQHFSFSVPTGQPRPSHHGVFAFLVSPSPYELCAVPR

This experiment addresses Cytochrome P450 2D6 (Homo sapiens) (UniProt P10635). Description: Cytochrome panel assay with activity outcomes. Particulars: recombinant CYP, pro-luciferin dealkylation, luminescence, p450-cyp2d6; series mostly up to 57.1 µM.
Usually AC50 stands for the midpoint of the concentration-response curve, whichever way the signal moves. Turning to `CCC(NC(=O)Nc1cc(OC)c(OC)c(OC)c1)(C(F)(F)F)C(F)(F)F`, the AC50 entry was “inactive”.

Take `c1ccc(-n2cnc3cc(NCc4cccs4)ccc32)cc1`: the AC50 is 1.12 µM (active).

Take `CC(C)CN1CCC2(CC1)CCN(C(=O)c1cnccn1)CC2`: the AC50 is 10 µM (active).

For `N#C/C(=C\c1ccc(O)c(O)c1)C(=O)NCCCc1ccccc1`, the AC50 was 31.6 µM (active).

Turning to `Cc1ccccc1S(=O)(=O)c1c(C)cc(-c2ccccc2)[nH]c1=O`, the AC50 result was “inactive”.

As to `N#Cc1cccc(-c2nc3cnc(N4CCNCC4)nc3n(C3CC3)c2=O)c1`, the AC50 result was “inactive”.

Regarding `COc1ccccc1CNc1cc(-c2cccc(C#N)c2)ncn1`, the AC50 result was “inactive”.

Turning to `Cc1cnn(CCC(=O)NNC(=S)Nc2ccc(F)cc2)c1`, the AC50 entry was “inactive”.

Turning to `O=C1C(Cl)=C(Nc2ccc(S(=O)(=O)Nc3ccccn3)cc2)C(=O)c2ccccc21`, the AC50 is 3.16 µM (active).

On to `CC[C@H]1C2=C3C(CC[C@H]4C(OC)OC[C@](C)([C@@H]34)N(C(=O)OC(C)(C)C)C2)C(CO)C1CO` (stereo partly drawn), for which the AC50 entry was “inactive”.

In the case of `O=C1CN(c2nc(-c3ccccc3)c3cc(Br)ccc3n2)c2ccccc2N1`, the AC50 entry was “inactive”.

`CCOc1cc(/C=C2/SC(=O)N(CC(=O)N3CCc4ccccc4C3)C2=O)ccc1OCC(=O)O`: the AC50 entry was “inactive”.

With `CCOC(=O)c1c(NC(=O)c2c(Br)cnn2C)c(C#N)nn1-c1ccccc1`, the AC50 entry was “inactive”.

`Cc1[nH]c2c(C)ccc(C)c2c1CC(=O)O`: the activity, negative = inhibition is -12.2% [at 11.4 µM].

Turning to `CCCOc1cc(N)ccc1C(=O)OCCN(CC)CC`, the AC50 was 2 µM (active).

For `COC(=O)CNC(=O)/C=C/c1ccc(OC)cc1`, the AC50 result is “inactive”.

Regarding `CN1C(=O)C[C@H](c2ccccc2)C1=O`, the AC50 result is “inactive”.

Regarding `CCOC(=S)NC(=O)c1sc2ccccc2c1Cl`, the AC50 entry was “inactive”.

`Cn1c(=O)c2[nH]c(CSCc3ccccc3)nc2n(C)c1=O`: the activity, negative = inhibition is -20.6% [at 11.4 µM].

Turning to `CCOC(=O)CSc1nnc(CNC(=O)c2ccc(OC)cc2)n1C1CCCCC1`, the AC50 result was “inactive”.

Regarding `CNc1ncnc2c1ncn2[C@@H]1O[C@@H](CO)[C@H](O)[C@@H]1O`, the AC50 entry was “inactive”.

For the compound `CC(C)(C)N(NC(=O)Nc1ccc(Cl)c(Cl)c1)C(=O)c1ccccc1`, the AC50 was 28.2 µM (active).

`CCNc1ncc2nc(C)c(=O)n(C3CC3)c2n1`: the AC50 result is “inactive”.

Regarding `Cc1cnc(CNc2ncncc2-c2ccoc2)cn1`, the AC50 result was “inactive”.

For the compound `CC(=O)NCCNc1nc(-c2ccc(C(=O)N(C)C)cc2)nc2ccccc12`, the AC50 entry was “inactive”.

For the compound `Cc1cc(C)c(NC(=O)C(C)Sc2nnc(-c3ccco3)n2-c2ccccc2)c(C)c1` (stereo not drawn), the AC50 entry was “inactive”.

For `CCCC[C@@H]1C[C@H]1C(NC(=O)c1ccc(-c2ccccc2)cc1)c1ccc(-c2ccccc2)cc1` (stereo partly drawn), the AC50 entry is “inactive”.

Regarding `COc1ccc2cc(C(=O)Nc3ccc(F)cc3)sc(=O)c2c1OC`, the AC50 result is “inactive”.

Consider `Cc1[nH]nc(N2CCCCCC2)c1[N+](=O)[O-]`, for which the AC50 was 15.8 µM (active).

`NC(=O)CSc1nc2sc(-c3ccccc3)cc2c(=O)n1N`: the AC50 entry was “inactive”.

Turning to `COc1ccc(COC(=O)N/N=C2/C[C@@H](O)[C@@H](O)[C@@H]3[C@H]4C(=O)N(c5ccc(F)cc5F)C(=O)[C@@H]4CC[C@H]23)cc1`, the activity, negative = inhibition was -14.9% [at 11.4 µM].

Regarding `COc1ccc2[nH]cc(CCNc3ncncc3-c3ccccc3Cl)c2c1`, the concentration at half-maximal activity (AC50) was 0.631 µM (active).

Take `CCN1CCCC1CNC(=O)CCNC(=O)c1cc(OC)c(OC)c(OC)c1` (stereo not drawn): the AC50 entry is “inactive”.

Turning to `CCn1c(SCC(=O)Nc2ccc3c(c2)OCCO3)nc2c(c1=O)SC(C)C2` (stereo not drawn), the AC50 result was “inactive”.

As to `CC(=O)c1ccc(S(=O)(=O)NC(=O)NC2CCCCC2)cc1`, the AC50 result was “inactive”.

`O=C(O)c1ccc(CNCc2ccccc2)cc1`: the activity, negative = inhibition is 8.97% [at 11.4 µM].

For `COc1ccc(C(=O)N2CC3(CC(c4ccc(Cl)cc4)=NO3)C[C@H]2C(=O)NCC(N)=O)cc1` (stereo partly drawn), the AC50 entry was “inactive”.

For the compound `O=C(N1CCOCC1)N1CCN(c2ccccc2)CC1`, the AC50 result is “inactive”.

Consider `Cc1cnc(NC(=O)CSc2ccc(Cl)cc2)s1`, for which the AC50 is 3.98 µM (active).

As to `C[n+]1cc(-c2ccccc2)n2c1CCCCC2`, the AC50 entry is “inactive”.

Regarding `COC(=O)c1ccccc1NC(=O)CSc1nnc(C(CO)NC(=O)c2ccccc2Cl)n1C` (stereo not drawn), the AC50 result was “inactive”.

For `CC[N+](CC)(CC)CCOc1cccc(OCC[N+](CC)(CC)CC)c1OCC[N+](CC)(CC)CC`, the AC50 result was “inactive”.

In the case of `CN1CCN(c2ncc3ncc(=O)n(-c4ccccc4)c3n2)CC1`, the AC50 entry was “inactive”.

Consider `COc1cc(/C=N/NC(=O)c2cccs2)ccc1OCc1ccccc1`, for which the AC50 result is “inactive”.

`O=C(/C=C\NCC(=O)c1ccccc1)c1ccccc1`: the AC50 entry was “inactive”.

For the compound `CN(C)CCO[C@](C)(c1ccccc1)c1ccccn1`, the AC50 entry was “inactive”.

`COc1cccc(NC(=S)NNC(=O)C(C)n2nc(C)c([N+](=O)[O-])c2C)c1` (stereo not drawn): the AC50 entry was “inactive”.

In the case of `CC(C)CO/N=C1/C[C@@H](O)[C@@H](O)[C@@H]2[C@@H]3C(=O)N([C@@H](C)c4ccccc4)C(=O)[C@H]3CC[C@H]12`, the activity, negative = inhibition was -7.99% [at 11.4 µM].

Regarding `Nc1nc(SCc2ccccc2)c2ncn(Cc3ccccc3)c2n1`, the activity, negative = inhibition was 9.39% [at 11.4 µM].

On to `Cc1ccc([C@@H](O)c2cnc(C)n2Cc2ccccc2)cc1`, for which the AC50 is 0.631 µM (active).

With `O=c1c(-c2ccccc2)nc2cnc(N3CCOCC3)nc2n1C1CC1`, the AC50 result is “inactive”.

As to `O=C1CCc2cc(OCCCCc3nnnn3C3CCCCC3)ccc2N1`, the AC50 result was “inactive”.

Turning to `CCOC(=O)Cn1nc(C)n(-c2ccc(C)cc2)c1=O`, the AC50 entry was “inactive”.

As to `CN(C)Cc1ccccc1-c1cc(NC2CC2)ncn1`, the AC50 was 0.0398 µM (active).

`CN1CCN(NC(=O)c2ccccc2F)CC1`: the AC50 entry is “inactive”.

With `O=C(O)c1ccc(NS(=O)(=O)Cc2ccccc2)cc1`, the activity, negative = inhibition is 0.0348% [at 11.4 µM].

For the compound `COc1cccc(/C=N/NC(=O)CO/N=C(\C)c2cccs2)c1OC`, the AC50 result is “inactive”.

In the case of `COC(=O)CSC(C(=O)Nc1ccc(C)c(C)c1)c1ccccc1` (stereo not drawn), the AC50 entry was “inactive”.

On to `CC1CC(=O)c2cnc(N)nc2C1` (stereo not drawn), for which the AC50 entry is “inactive”.

Regarding `NCCOB(c1ccccc1)c1ccccc1`, the AC50 result was “inactive”.

Take `COc1ccccc1N1CCN(C[C@@H]2CN3C(=O)N(C)c4ccccc4C3=N2)CC1`: the AC50 entry was “inactive”.

With `Nc1cc(-c2nn[nH]n2)ccc1F`, the AC50 result is “inactive”.

Consider `CC(C)(C)OC(=O)NCCc1nnc(SCC(=O)Nc2cccc(Cl)c2)o1`, for which the AC50 entry was “inactive”.

Regarding `C/C(=N\NC(=O)CSCc1ccc(Cl)cc1)c1ccc2c(c1)OCCO2`, the AC50 was 0.562 µM (active).

As to `CSc1c(-c2ccccc2)nc2ccc(Cl)cc2c1C(=O)O`, the AC50 entry was “inactive”.

Take `O=C(Nc1ccc(Oc2ccccc2)cc1)C1CCN(c2c3c(nc4ncnn24)CCC3)CC1`: the half-maximal activity concentration (AC50) is 12.6 µM (active).

Turning to `O=C(NCCCN1CCN(C2CCCCC2)CC1)Nc1ccccc1C(F)(F)F`, the AC50 is 5.01 µM (active).

`NCCSS(=O)(=O)CCN`: the activity, negative = inhibition is 27.6% [at 11.4 µM].

On to `O=C(c1cccc(F)c1)N1CCC2(CC1)CCN(c1ccncc1)CC2`, for which the AC50 was 20 µM (active).

Take `O=C(O)c1c(Br)c(Br)c(Br)c(Br)c1C1c2ccc(O)cc2Oc2cc(O)ccc21`: the activity, negative = inhibition is -6.23% [at 11.4 µM].

Turning to `COc1ccccc1CCn1c(=O)c(-c2ccc(F)cc2)nc2cncnc21`, the AC50 result was “inactive”.

Take `c1nc(N2CCNCC2)c2cc(-c3ccc4c(c3)OCO4)ccc2n1`: the AC50 was 2.51 µM (active).

On to `Cc1ccc2nc(NC(=O)CSc3nc4c(c(=O)n3C)SC(C)C4)sc2c1` (stereo not drawn), for which the AC50 result was “inactive”.

With `Cc1ccc(C)c(NC(=O)C2CC(O)CN2C(=O)OC(C)(C)C)c1` (stereo not drawn), the AC50 result is “inactive”.

Take `CC(=O)n1nc(-c2ccco2)nc1N`: the AC50 result is “inactive”.

As to `CCCCN(C(=S)Nc1ccccc1)C1CCS(=O)(=O)C1` (stereo not drawn), the AC50 result is “inactive”.

Regarding `Cn1c(=O)c2[nH]cnc2n(C)c1=O`, the AC50 entry was “inactive”.

Consider `Cc1ccc(OCC(=O)NNC(=O)c2cc3ccccc3o2)cc1C`, for which the AC50 entry was “inactive”.

As for `Cc1cnc(CNc2cc(-c3ccccc3C)ncn2)cn1`, the AC50 entry is “inactive”.

Turning to `Clc1ccc(/C=N/Nc2nnc(-c3ncc[nH]3)c3ccccc23)cc1`, the AC50 result is “inactive”.

For `CNC(=S)N1N=C(c2ccc(OC)cc2)CC1c1ccc(N(C)C)cc1` (stereo not drawn), the AC50 entry is “inactive”.

As for `CSc1cccc(NC(=O)OC2CCCCCCCCCCC2)c1`, the activity, negative = inhibition is 10.7% [at 11.4 µM].

As to `CC(SCc1cn2cc(Cl)ccc2n1)C(=O)O` (stereo not drawn), the AC50 result is “inactive”.

In the case of `CCOC(=O)C(C)CC(C)C(=O)N1CCOCCN(C(=O)C(C)CC(C)C(=O)OCC)CCOCC1` (stereo not drawn), the AC50 entry is “inactive”.

On to `CCN1C(=O)[C@H]2[C@H]3[C@H](O)[C@H](O)C/C(=N/O[C@@H]4O[C@H](COC(C)=O)[C@@H](OC(C)=O)[C@H](OC(C)=O)[C@H]4OC(C)=O)[C@@H]3CC[C@@H]2C1=O`, for which the AC50 was 3.98 µM (active).

For `COCCn1c(=O)c(-c2cccc(C#N)c2)nc2cnc(OCc3ccccc3)nc21`, the AC50 entry is “inactive”.

Consider `COc1cc(NS(C)(=O)=O)ccc1Nc1c2ccccc2nc2ccccc12`, for which the AC50 result was “inactive”.

In the case of `Cc1ccc(-n2c(C)nnc2SCC(=O)N2CCc3ccccc3C2)cc1C`, the AC50 result was “inactive”.

Take `CCN(CC)S(=O)(=O)c1cccc(C(=O)N[C@H](C(=O)OCC(=O)NC(=O)NC)C(C)C)c1`: the AC50 result is “inactive”.

As to `O=C1C(Cc2ccccc2)C(c2ccccc2)N1c1ccccc1` (stereo not drawn), the AC50 entry was “inactive”.

With `Cc1noc(NS(=O)(=O)c2ccc(N/C=C\C(=O)c3ccc4c(c3)OCO4)cc2)c1C`, the AC50 result is “inactive”.

On to `CCOC(=O)N1CCN(C(=O)c2ccc(OC)c(OC)c2)CC1`, for which the AC50 entry was “inactive”.

On to `COC(=O)c1cccc(C(=O)Nc2ccc(C)cc2)n1`, for which the AC50 result was “inactive”.

Regarding `O=C(N/N=C/C=C/c1ccc([N+](=O)[O-])cc1)c1cccs1`, the AC50 entry is “inactive”.

With `CCOC(=O)N1CCN(c2nc(-c3cccs3)cc(C(F)(F)F)n2)CC1`, the AC50 result is “inactive”.

`Nc1c(-c2cccs2)cnn1-c1nc(-c2ccc(F)cc2)cs1`: the AC50 result was “inactive”.

`COc1ccc2[nH]c3c(NCCCN4CCCC4=O)ncnc3c2c1`: the AC50 result is “inactive”.

Take `Cn1c(CN2CCOCC2)nnc1SCc1ccccc1`: the AC50 result was “inactive”.

`COC(=O)c1nn(-c2ccc(OC)cc2)c(=O)cc1Oc1cccc(Cl)c1`: the AC50 entry is “inactive”.

As to `CN1CCN([C@@H]2Cc3ccccc3Sc3ccc(Cl)cc32)CC1`, the AC50 is 0.398 µM (active).

As for `O=c1oc2c(Cl)cc(Cl)cc2cc1-c1nnc(Nc2ccccc2F)s1`, the AC50 entry is “inactive”.

As to `Cc1ccc(SCc2nnc(NC(=O)c3ccccc3)s2)cc1`, the AC50 entry was “inactive”.

Consider `COC(=O)/C=C\c1cc(O)ccc1O`, for which the AC50 result was “inactive”.
